Laboratory results from PubChem BioAssay AID1159580 (chemical genetic matrix, 2015).
The whole screen tested about 5,500 compounds, of which about 2,000 (36%) were called active. Inconclusive results (about 18%) are left out. Rule as the data show it: active = normalized growth mostly below about 0.91 (no sharp cut-off); inconclusive = no clear call, values can overlap the other calls; inactive = mostly above about 0.92. The list shows a part of the results.

Experiment: chemical genetic growth profiling, strain panel (AID 1159580);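 also: tested at 20 µM; growth read once vehicle control cultures reached saturation at 30 °C; 1 = growth at the plate median or of vehicle wells; lower values mean less growth of the strain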
Conditions: S. cerevisiae deletion strains, growth OD

Measured: normalized growth

CC12CCC(=O)C=C1CCc1ccccc12 (configuration not stated)
active: locus YER155C, strain BEM2 (second series), hits give low values 0.849 | locus YLR357W, strain rsc2, hits give low values 0.844
inactive: locus YAL021C, strain ccr4, hits give low values 0.992 | locus YAL026C, strain drs2, hits give low values 0.985 | locus YAL030W, strain snc1, hits give low values 0.984 | locus YBL061C, strain skt5, hits give low values 0.981 | locus YBR009C, strain hhf1, hits give low values 0.985 | locus YBR023C, strain chs3, hits give low values 0.979 | locus YBR171W, strain sec66, hits give low values 0.972 | locus YBR231C, strain swc5, hits give low values 0.985 | locus YBR279W, strain paf1, hits give low values 0.985 | locus YCL011C, strain gbp2, hits give low values 0.997 | locus YCL016C, strain dcc1, hits give low values 0.978 | locus YCL061C, strain MRC1, hits give low values 0.977 | locus YCL069W, strain vba3, hits give low values 0.986 | locus YCR088W, strain abp1, hits give low values 0.966 | locus YDL005C, strain med2, hits give low values 0.985 | locus YDL040C, strain nat1, hits give low values 0.967 | locus YDR001C, strain nth1, hits give low values 0.967 | locus YDR069C, strain doa4, hits give low values 0.984 | locus YDR137W, strain rgp1, hits give low values 1.05 | locus YDR159W, strain sac3, hits give low values 0.955 | locus YDR195W, strain ref2 0.947 | locus YDR297W, strain sur2, hits give low values 0.978 | locus YDR334W, strain swr1, hits give low values 0.959 | locus YDR335W, strain msn5, hits give low values 0.978 | locus YDR392W, strain spt3, hits give low values 0.825 | locus YEL003W, strain gim4, hits give low values 0.981 | locus YEL037C, strain rad23, hits give low values 0.972 | locus YEL061C, strain CIN8 (second series), hits give low values 0.966 | locus YER015W, strain faa2, hits give low values 0.986 | locus YER016W, strain bim1, hits give low values 0.972 | locus YER111C, strain swi4, hits give low values 0.972 | locus YFR010W, strain ubp6, hits give low values 0.99 | locus YGL167C, strain pmr1, hits give low values 0.97 | locus YGL173C, strain kem1, hits give low values 0.985 | locus YGL227W, strain vid30, hits give low values 0.979 | locus YGL240W, strain doc1, hits give low values 0.925 | locus YGL253W, strain hxk2, hits give low values 0.98 | locus YHR013C, strain ard1, hits give low values 0.941 | locus YHR027C, strain rpn1, hits give low values 0.994 | locus YHR142W, strain chs7, hits give low values 0.978 | locus YJL092W, strain hpr5, hits give low values 0.974 | locus YJL095W, strain BCK1 (second series), hits give low values 0.994 | locus YJL115W, strain asf1, hits give low values 0.977 | locus YJL129C, strain trk1, hits give low values 0.964 | locus YJL154C, strain vps35, hits give low values 0.972 | locus YJL164C, strain tpk1, hits give low values 0.984 | locus YJL166W, strain qcr8, hits give low values 0.977 | locus YJL187C, strain SWE1, hits give low values 0.982 | locus YKL160W, strain elf1, hits give low values 1 | locus YKR026C, strain gcn3, hits give low values 0.951 | locus YKR091W, strain srl3, hits give low values 0.971 | locus YLL001W, strain dnm1, hits give low values 0.968 | locus YLL026W, hits give low values 0.979 | locus YLL041C, strain sdh2, hits give low values 0.973 | locus YLR027C, strain aat2, hits give low values 0.99 | locus YLR221C, strain rsa3, hits give low values 1.01 | locus YLR258W, strain gsy2, hits give low values 0.992 | locus YLR262C, strain YPT6 (second series), hits give low values 1.07 | locus YLR320W, strain mms22, hits give low values 0.973 | locus YLR342W, strain FKS1, hits give low values 0.977 | locus YLR370C, strain arc18, hits give low values 0.984 | locus YLR384C, strain iki3, hits give low values 0.972 | locus YML120C, strain ndi1, hits give low values 0.984 | locus YMR058W, strain fet3, hits give low values 0.982 | locus YMR125W, strain sto1, hits give low values 0.969 | locus YMR129W, hits give low values 0.983 | locus YMR205C, strain PFK2, hits give low values 0.985 | locus YMR231W, strain pep5, hits give low values 0.977 | locus YNL071W, strain lat1, hits give low values 0.978 | locus YNL209W, strain ssb2, hits give low values 0.989 | locus YNL248C, strain rpa49, hits give low values 0.951 | locus YNL322C, strain KRE1 (second series), hits give low values 0.962 | locus YNR049C, strain mso1, hits give low values 0.98 | locus YOR001W, strain rrp6, hits give low values 0.994 | locus YOR070C, strain gyp1, hits give low values 0.992 | locus YOR080W, strain dia2, hits give low values 0.974 | locus YOR083W, strain WHI5, hits give low values 1 | locus YOR106W, strain vam3, hits give low values 1 | locus YOR265W, strain rbl2, hits give low values 0.984 | locus YOR270C, strain vph1, hits give low values 0.931 | locus YOR290C, strain snf2, hits give low values 0.933 | locus YPL051W, strain arl3, hits give low values 0.994 | locus YPL078C, strain atp4, hits give low values 0.977 | locus YPL106C, strain sse1, hits give low values 0.973 | locus YPL240C, strain hsp82, hits give low values 0.985
